Measurements taken from the supplement of paper PMC9925115.
Structures can show the parent of a compound that is named as a salt. ± gives the uncertainty stated by the source.

System: FLX1
Experiment: cell viability z-score within plate (CellTiter-Glo), mean of 3 biological replicates; higher = higher viability relative to plate (less growth inhibition)
Settings: 2 µM; time (hr): 120
Protocol: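 FLX1 fibrolamellar carcinoma cells (DNAJB1-PRKACA fusion), 600 cells/well in 384-well plates, treated with a Selleck kinase inhibitor library (L1200) at 2 uM for 5 days (120 hr); viability by CellTiter-Glo. A z-score was computed within each plate and averaged over three biological replicates.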

SMILES | cell viability z-score within plate
CCN1CCN(Cc2ccc(-c3cc4c(N[C@H](C)c5ccccc5)ncnc4[nH]3)cc2)CC1 | 0.278 ± 0.61
CC(C)(C)c1ccc(S(=O)(=O)/C=C/C#N)cc1 | -0.975 ± 1.1
CCN1CCN(Cc2ccc(Nc3ncc(F)c(-c4cc(F)c5nc(C)n(C(C)C)c5c4)n3)nc2)CC1 | 0.939 ± 0.8
COCC(=O)NC/C=C/c1ccc2ncnc(Nc3ccc(Oc4ccc(C)nc4)c(C)c3)c2c1 | -0.356 ± 0.16
Nc1ccc(-c2ccc3ncc4ccc(=O)n(-c5cccc(C(F)(F)F)c5)c4c3c2)cn1 [Torin 2] | 0.796 ± 0.29
CC(C)(O)CC(=O)NCCn1ccc2ncnc(Nc3ccc(Oc4cccc(C(F)(F)F)c4)c(Cl)c3)c21 | -0.891 ± 0.77
COc1cc2c(Oc3ccc4[nH]c(C)cc4c3F)ncnc2cc1OCCCN1CCCC1 [Cediranib (AZD2171)] | 0.6 ± 0.47
c1cncc(CN2CCC(n3ncc4c(N5CCOCC5)nc(-c5ccc6[nH]ccc6c5)nc43)CC2)c1 | 0.437 ± 0.062
CCOc1cc(N2CCC(O)CC2)ccc1Nc1ncc2c(n1)N(C)c1ccccc1C(=O)N2C | 0.413 ± 1.6
CNC(=O)c1cc(Oc2ccc(NC(=O)Nc3cc(C(C)(C)C)nn3-c3ccc4ncccc4c3)c(F)c2)ccn1 [Rebastinib (DCC-2036)] | 0.382 ± 0.34
CNc1nc(-c2ccc3c(N)n[nH]c3c2)cc(N2C[C@@H](C(=O)NC3CCCCC3)CC[C@H]2C)n1 | 0.0251 ± 0.54
CCC[C@H](NC(=O)/C(C#N)=C/c1cccc(Br)n1)c1ccccc1 [Degrasyn (WP1130)] | -0.0534 ± 0.15
Nc1nc(Nc2ccc(S(N)(=O)=O)cc2)nn1C(=O)c1c(F)cccc1F | -2.24 ± 0.22
C[C@H]1[C@H](C)CC[C@]2(C(=O)O)CC[C@]3(C)C(=CC[C@@H]4[C@@]5(C)C[C@@H](O)[C@H](O)[C@@](C)(CO)[C@@H]5CC[C@]43C)[C@H]12 [Asiatic Acid] | 0.124 ± 0.46
N[C@@H]1CCCN(c2c(/C=C3\SC(=O)NC3=O)cccc2-c2ccccc2)C1 | 0.166 ± 0.49
O=C(Nc1ccc(-c2ccnc(Nc3ccc(N4CCOCC4)cc3)n2)cc1)C1CCCN1 (stereo not drawn) | 0.342 ± 0.56
CCOc1cc(C(=O)N2CCC(N3CCN(C)CC3)CC2)ccc1Nc1ncc2c(n1)N(C1CCCC1)c1ccccc1C(=O)N2C | 0.444 ± 0.17
CN1CCN(c2ccc(Nc3cc(-c4cccc(-n5ccc6cc(C7CC7)cc(F)c6c5=O)c4CO)cn(C)c3=O)nc2)CC1 | -0.244 ± 0.38
O=C1NC(=O)C(c2cnc3ccccn23)=C1c1cn2c3c(cc(F)cc13)CN(C(=O)N1CCCCC1)CC2 | 1.17 ± 1.1

SMILES | cell viability z-score within plate
CCc1cncnc1N1CCN(Cc2nc3ccc(C(F)(F)F)cc3[nH]2)CC1 | 0.164 ± 0.73
COc1cc(Nc2c(C#N)cnc3cc(OCCCN4CCN(C)CC4)c(OC)cc23)c(Cl)cc1Cl [Bosutinib (SKI-606)] | 0.309 ± 0.56
Cc1cc(Nc2ncc(Cl)c(Nc3ccccc3S(=O)(=O)C(C)C)n2)c(OC(C)C)cc1C1CCNCC1 [Ceritinib (LDK378)] | 0.337 ± 0.65
CCc1nc(-c2cccc(C)c2)c(-c2ccnc(NC(=O)c3ccccc3)c2)s1 | 0.996 ± 0.36
NC1(Cc2ccc(Cl)cc2)CCN(c2ncnc3[nH]ccc23)CC1 | -0.404 ± 1.4
CO[C@H]1C[C@@H]2CC[C@@H](C)[C@@](O)(O2)C(=O)C(=O)N2CCCC[C@H]2C(=O)O[C@H]([C@H](C)C[C@@H]2CC[C@@H](O)[C@H](OC)C2)CC(=O)[C@H](C)/C=C(\C)[C@@H](O)[C@@H](OC)C(=O)[C@H](C)C[C@H](C)/C=C/C=C/C=C/1C [Rapamycin (Sirolimus)] | 0.422 ± 0.17
Oc1ccc(-c2nc(-c3ccc(F)cc3)c(-c3ccncc3)[nH]2)cc1 | -1.48 ± 1.1
O=C(Nc1cccc(Cl)c1)Nc1ncc(CCNc2ncnc3ccsc23)s1 [SNS-314 Mesylate] | -2.37 ± 0.38
CO[C@H]1C[C@@H]2CC[C@@H](C)[C@@](O)(O2)C(=O)C(=O)N2CCCC[C@H]2C(=O)O[C@H]([C@H](C)C[C@@H]2CC[C@H](n3cnnn3)[C@H](OC)C2)CC(=O)[C@H](C)/C=C(\C)[C@@H](O)[C@@H](OC)C(=O)[C@H](C)C[C@H](C)/C=C/C=C/C=C/1C [Zotarolimus(ABT-578)] | 0.264 ± 0.45
COc1cc(CCc2cc(NC(=O)c3ccc(N4CC(C)NC(C)C4)cc3)n[nH]2)cc(OC)c1 (stereo not drawn) | 1.18 ± 0.41
O=C(O)[C@]1(Cc2cccc(Nc3nccs3)n2)CC[C@@H](Oc2cccc(Cl)c2F)CC1 | -1.08 ± 1
CCOc1ccn(-c2ccc(F)cc2)c(=O)c1C(=O)Nc1ccc(Oc2ccnc(N)c2Cl)c(F)c1 | -0.36 ± 1.2
CS(=O)(=O)CCNCc1ccc(-c2ccc3ncnc(Nc4ccc(OCc5cccc(F)c5)c(Cl)c4)c3c2)o1 [Lapatinib] | 0.823 ± 0.37
Nc1cc(C(F)(F)F)c(-c2cc(N3CCOCC3)nc(N3CCOCC3)n2)cn1 [Buparlisib (BKM120, NVP-BKM120)] | -0.0175 ± 0.38
O=c1cc(-c2cccc3c2Sc2ccccc2S3)oc(N2CCOCC2)c1 | 0.731 ± 0.28
CC(C)n1nc(-c2ccc3oc(N)nc3c2)c2c(N)ncnc21 | 0.871 ± 0.17
CNc1nc(Nc2cnn([C@H]3CCN(C4COC4)C[C@@H]3F)c2Cl)ncc1C(F)(F)F | -0.856 ± 0.51
Clc1ccc(Nc2nnc(Cc3ccncc3)c3ccccc23)cc1 [Vatalanib (PTK787) 2HCl] | -0.254 ± 0.59
FC(F)c1nc2ccccc2n1-c1nc(N2CCOCC2)nc(N2CCOCC2)n1 | 0.852 ± 0.61
